Where a name gives a salt, the structure may show the parent alone.
Tested on: HL-1
Experiment: relative cell viability (CellTiter-Glo) vs DMSO control (% of DMSO control); higher = more viable cells
Procedure, shortened: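 HL-1 mouse atrial cardiomyocytes were plated in 384-well plates at 1000 cells per well together with compounds at 40, 200, 1000 or 5000 nM in 0.01% DMSO. One day later, cells went to a hypoxic workstation (1% O2) for 48 h, then were reoxygenated for 24 h in a normal incubator, or stayed in normoxia for the same time. Cell viability was read by CellTiter-Glo luminescence and normalised to vehicle-treated control cells.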

[1] = oxygen condition: hypoxia 48 h (1% O2) + reoxygenation 24 h, 40 nM
[2] = oxygen condition: hypoxia 48 h (1% O2) + reoxygenation 24 h, 200 nM
[3] = oxygen condition: hypoxia 48 h (1% O2) + reoxygenation 24 h, 1000 nM
[4] = oxygen condition: hypoxia 48 h (1% O2) + reoxygenation 24 h, 5000 nM
[5] = oxygen condition: normoxia 72 h, 40 nM
[6] = oxygen condition: normoxia 72 h, 200 nM
[7] = oxygen condition: normoxia 72 h, 1000 nM
[8] = oxygen condition: normoxia 72 h, 5000 nM

Structure (SMILES)	relative cell viability [1]	relative cell viability [2]	relative cell viability [3]	relative cell viability [4]	relative cell viability [5]	relative cell viability [6]	relative cell viability [7]	relative cell viability [8]
NC(=O)c1ncn([C@@H]2O[C@H](CO)[C@@H](O)[C@H]2O)c1N [Acadesine]	90.2	102	102	116	103	103	110	117
CO[C@H]1O[C@@H]2O[C@@]3(C)CC[C@H]4[C@H](C)CC[C@@H]([C@H]1C)[C@@]24OO3 [Artemether]	104	103	100	60.3	103	102	98.3	93.2
CN1CCN(C2=Nc3cc(Cl)ccc3Nc3ccccc32)CC1 [Clozapine]	105	104	105	99.9	96	108	113	102
CC[C@H](C)C(=O)O[C@H]1C[C@H](O)C=C2C=C[C@H](C)[C@H](CC[C@@H](O)C[C@@H](O)CC(=O)O)[C@H]21 [Pravastatin sodium]	99.1	94.4	84.7	19.8	96.8	95.9	70.7	6.81
CC1CNc2c(cccc2S(=O)(=O)N[C@@H](CCCNC(=N)N)C(=O)N2CC[C@@H](C)C[C@@H]2C(=O)O)C1 (some centres undefined) [Argatroban]	97.7	97.5	94.6	106	97.3	95.6	97.6	106
C=CCNC(N)=S [Allylthiourea]	118	102	115	122	106	100	109	124
O=C(O)[C@H](CC(=O)N1C[C@H]2CCCC[C@H]2C1)Cc1ccccc1 [Mitiglinide calcium]	108	101	99.7	108	101	102	104	110
CNS(=O)(=O)CCc1ccc2[nH]cc(C3CCN(C)CC3)c2c1 [Naratriptan HCl]	97.1	103	105	108	103	103	97.6	111
